# ELG1 repair inh: inhibitors of ELG1-dependent DNA repair in HEK293T cells. HEK293T ELG1-luciferase reporter, luminescence, 16 h; DNA damage induced by 5-fluorouridine. Potency, µM (titrated, usually from 46.1 µM), most hits filed as inhibitors. actives 2.3% (n = 330,000). AID 504467; further: nearly all actives have a fitted effect of over 55% in size
#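 Quantitative HTS, concentration-response format. 2,000 cells/well co-treated with 5-fluorouridine and compound, 16 hr in 5% CO2 at 37 °C; ONE-Glo luminescence read after 30 min.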
# SW480 rereplic: DNA re-replication induction in SW480 cells; SW480 DNA re-replication, Hoechst DNA content imaging, 48 h; Potency, µM (doses to about 46.1 µM), hits mostly activators; actives 1.8% (n = 340,000); further: nearly all actives have a fitted effect of over 55% in size
#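 Compounds, transferred as 23 nL by pin tool, were incubated with cells for 48 hr; DNA content per nucleus was then quantified by Hoechst staining and fluorescence plate imaging.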
# KB-V1 cytotox: kills drug-selected multidrug resistant KB-V1 cells. KB-V1 MDR cells viability, CellTiter-Glo, 72 h. Potency, µM (series often up to 46.1 µM), most hits filed as cytotoxic. actives 3.4% (n = 400,000); further: nearly all actives have a fitted effect of over 60% in size
#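 KB-V1 MDR subline cells in DMEM (phenol-red free, 10% FBS) exposed to compounds in qHTS concentration series for 72 h at 37 degrees C. Viability read by CellTiter-Glo luminescence; concentration-effect curves fitted after normalization and correction.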
# MCF10A rereplic: induces DNA re-replication in MCF 10a normal breast cells | MCF 10A DNA re-replication, Hoechst nuclear intensity, 48 h | Potency, µM (titrated, usually from 46.1 µM), hits mostly activators | actives 2.9% (n = 350,000) | AID 624296; further: nearly all actives have a fitted effect of over 50% in size
# KB-3-1 cytotox: KB-3-1 parental cell cytotoxicity; KB-3-1 viability, CellTiter-Glo ATP luminescence, 72 h; Potency, µM (top dose mostly 46.1 µM), actives largely listed as cytotoxic; actives 1.4% (n = 400,000); further: nearly all actives have a fitted effect of over 60% in size
#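 Luminescent ATP read-out (CellTiter-Glo) measures survival of drug-naive KB-3-1 cells after 72 h compound exposure at 37 °C. Titration series was screened from lowest to highest concentration, with DMSO vehicle plates as background controls.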
# A number is an active result; . = inactive; ? = inconclusive; / = no result shown; ! = not confirmed by another sample; [ ] = dose if it differs, or a comment. The list is not random: actives were taken first. Their share in the collection is about 8.1%. The call rests on the fitted dose curve; in most records, active means well fitted curve in the direction sought with a large enough effect; inconclusive means small, poorly fitted or top-dose-only effect, or another doubt; inactive means no such curve, though single readings can be large; an effect the other way counts as inactive or inconclusive.
SMILES,ELG1 repair inh,SW480 rereplic,KB-V1 cytotox,MCF10A rereplic,KB-3-1 cytotox
Cc1cc(C(=O)Nc2ccc([N+](=O)[O-])cn2)cs1,?,.,.,.,.
CCOC(=O)CSC1=C(C#N)C(c2ccc(Cl)cc2)CC(=O)N1 (stereo not given),.,.,.,.,.
COc1ccccc1N1CCN(C(=O)C2CC=CCC2C(=O)O)CC1 (stereo not given),.,.,.,.,.
Cc1c(C)n(Cc2ccccc2)c2ncnc(N)c12,16µM,.,.,.,?
Cc1ccsc1C(=O)N1CCCC(C(=O)c2cc(F)ccc2F)C1 (stereo not given),.,.,?,.,.
O=C(CSc1nc2ccccc2s1)NCC1CCCO1 (stereo not given),.,.,.,.,.
Cc1ccccc1OCC(=O)NCC(c1ccc(Cl)cc1)N1CCOCC1 (stereo not given),/,/,?,/,.
Cc1ccc(/C=N/Nc2nc(C(C)(C)C)cs2)o1,?,.,.,9.2µM,.
COc1ccc(C(NC(=O)COc2ccc(C#N)cc2)c2ccc(OC)cc2)cc1,/,/,.,/,.
CCOC(=O)CSc1nc2cc3c(cc2cc1C)OCO3,.,.,.,.,.
CCOc1ccc(-c2c(C#N)c(N)nc3sc(C(=O)c4ccccc4)c(N)c23)cc1,.,.,.,.,.
Cc1cc(C)c2c(c1)cc(C)c1nnc(SCC(=O)Nc3ccc(S(=O)(=O)N4CCCCC4)cc3)n12,.,.,18µM,.,.
COc1ccc(NC(=O)CC2C(=O)N(c3ccc(C)cc3)C(=O)N2Cc2ccc3c(c2)OCO3)cc1 (stereo not given),/,/,.,/,.
CCc1noc(C)c1C(=O)Nc1nc(-c2cc(OC)ccc2OC)cs1,16µM,.,.,.,.
COc1ccc(OC)c(NC(=O)CCn2c(=S)[nH]c3ccccc3c2=O)c1,.,.,.,.,.
CN(C)CCN[C@H]1CCC2C3CC=C4C[C@@H](O)CC[C@]4(C)C3CC[C@@]21C (stereo not given in full),.,?,.,21µM,.
COC(=O)c1c(C)[nH]c(C(=O)C(C)OC(=O)C2=NNC(=O)CC2)c1C (stereo not given),.,.,5.8µM,.,?
c1ccc(CCNc2ccnc3cc4ccccc4cc23)cc1,?,16µM,8.2µM,16µM,18µM
COc1ccc(NC(=O)COc2ccccc2Cc2ccccc2)cc1S(N)(=O)=O,6.5µM,.,10µM,.,16µM
COc1ccc(-n2nnnc2SCC(=O)Nc2ccc3c(c2)OCCO3)cc1OC,?,.,9.2µM,.,?
CN1C(c2ccc(F)cc2)=CS/C1=C(\C#N)c1nnc2n1-c1ccccc1SC2,?,.,.,11.6µM,.
COc1ccc(N2CC3=C(C2=O)C(c2ccc(Br)cc2)NC(=O)N3C)cc1 (stereo not given),/,/,26µM,/,.
Cc1cc(C)n2nc(C(=O)N/N=C/c3ccccc3Cl)nc2n1,.,.,.,.,.
CCCCCCCn1c2c(c(=N)c3c1CCC3)CCCC2,?,.,?,?,0.58µM
Cc1cc(-n2ccnc(NCCc3ccc(S(N)(=O)=O)cc3)c2=O)ccc1Br,/,/,.,/,.
SMILES,ELG1 repair inh,SW480 rereplic,KB-V1 cytotox,MCF10A rereplic,KB-3-1 cytotox
CC(=O)O[C@H]1CC[C@H]2[C@@H]3CCc4cc(O)ccc4[C@H]3CC[C@]12C,?,?,14.6µM,?,?
CN(C)CCCOC(=O)N1c2ccccc2C=Cc2ccccc21,.,.,.,.,25.9µM
O=C(Nc1ccccc1N1CCN(C(=O)c2ccccc2)CC1)c1ccccc1Cl,?,.,?,.,.
CCCCSCCCNC(=O)CS(=O)Cc1nc(-c2cccc(C)c2)oc1C (stereo not given),16µM,.,.,.,.
CCOc1ccc(-c2nc(S(=O)(=O)c3ccccc3)c(NCc3cccnc3)o2)cc1,15µM,.,.,.,.
C[C@@H](C(=O)O)c1ccc(C(=O)c2ccccc2)s1,/,.,/,.,/
O=C(N/N=C/c1ccccc1O)NC12CC3CC(CC(C3)C1)C2,?,.,.,?,.
Cc1ccsc1/C=N\Nc1cn[nH]c(=O)c1Cl,?,.,2.59µM,?,4.61µM
CCOC(=O)CC(=O)CSc1nc(-c2ccc3c(c2)OCO3)cc(C(F)(F)F)c1C#N,.,?,.,6.3µM,.
CCOC(=O)c1ccc(N(CCC2CO2)S(=O)(=O)c2ccc(C)cc2)cc1 (stereo not given),/,.,21µM,.,.
O=C(Nc1cc(Cl)ccc1O)c1snnc1-c1ccccc1,.,.,8.2µM,?,18.4µM
N#Cc1cnn(-c2ccc([N+](=O)[O-])cc2[N+](=O)[O-])c1N,/,/,?,/,18µM
CCOc1ccc2c(c1)C(c1cccs1)=NNC(c1cccnc1)=N2,.,?,?,.,.
O=C(Nc1ccc(Nc2ccccc2)cc1)c1ccco1,?,.,.,?,.
C/C(=N\NC(=O)c1c[nH]c2ccccc12)c1ccccn1,?,.,.,.,?
Cc1ccc(NC(=O)C(Cc2ccccc2)NC(=O)OCc2ccccc2)cc1C (stereo not given),.,.,5.8µM,.,.
CCC(=O)Nc1ccc(S(=O)(=O)NCCc2ccccc2)cc1,.,.,?,.,.
CC(C)(C)c1ccc(C(=O)N2CCN(C(=O)c3cccs3)CC2)cc1,.,.,.,.,.
CC(=O)Nc1ccc(NC(=O)c2ccc(OCc3c(C)noc3C)cc2)cc1,.,.,.,.,.
O=C(NCCc1ccc2c(c1)OCO2)Oc1ccccc1,/,/,.,/,.
COc1ccc(NC(=S)NNC(=O)c2ccco2)c(OC)c1,/,.,.,.,.
c1ccc(C(c2ccccc2)N2CCN(c3nc4ccccc4n4cnnc34)CC2)cc1,?,.,9.2µM,7.3µM,23µM
CC(C)Cc1nc2oc3c(NCC4CCCO4)ncnc3c2c2c1CCC2 (stereo not given),11.6µM,.,10.3µM,?,?
NNC(=O)c1ccc(OCC2CC(c3ccc(Cl)cc3)=NO2)cc1 (stereo not given),?,.,?,.,.
COc1ccc(NC2=NCC(Cc3ccc(Br)cc3)S2)cc1 (stereo not given),?,?,.,?,23µM
Cn1cnc2c1c(=O)n(Cc1cccc(Br)c1)c(=O)n2C,.,.,.,.[0.0737 µM],.
Cc1ccc(S(=O)(=O)NCc2ccccc2)cc1C(=O)N1CCCCCCC1,.,?,9.2µM,.,.
Cc1ccc(NC2=NC3(CCCCC3)N=C(N)N2)c(C)c1,.,.,.,.,7.31µM
CCOC(=O)c1c(C)[nH]c(C)c1S(=O)(=O)NCc1ccccc1OCC,.,.,.,.,.
Cc1cccc(C(=O)NCCc2nc3ccccc3n2Cc2ccc(Cl)cc2)c1,/,/,10µM,/,?

# Assay outcomes as filed in PubChem.
